Compound activity from PubChem.
An excerpt weighted towards active compounds, which were near 2.4% of everything screened.
D2 antag: antagonists of human D2 dopamine receptor. P14416. HEK293 TREx D2 cells, calcium flux, dopamine EC80. inhibition, % at 10 µM. 2% of 340,000 active. AID 485344; in the data active = inhibition above about 30%; inactive = below that, where a call was filed; also: 0% is about no effect
Target sequence (P14416 whole entry, looked up): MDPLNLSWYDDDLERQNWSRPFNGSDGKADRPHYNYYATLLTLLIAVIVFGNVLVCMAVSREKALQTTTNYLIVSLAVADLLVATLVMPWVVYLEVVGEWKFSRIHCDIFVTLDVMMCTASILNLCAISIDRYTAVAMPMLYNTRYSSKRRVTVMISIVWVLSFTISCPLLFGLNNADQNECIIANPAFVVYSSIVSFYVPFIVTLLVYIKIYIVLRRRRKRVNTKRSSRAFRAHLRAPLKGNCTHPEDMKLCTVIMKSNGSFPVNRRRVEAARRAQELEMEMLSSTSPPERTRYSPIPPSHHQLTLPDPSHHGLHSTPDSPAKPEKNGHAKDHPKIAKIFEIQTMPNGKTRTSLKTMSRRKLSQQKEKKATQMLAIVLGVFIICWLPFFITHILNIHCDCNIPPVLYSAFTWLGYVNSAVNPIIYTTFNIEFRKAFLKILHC
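Dopamine at EC80 is the agonist stimulus; test compounds precede it by 180 s. Calcium flux read kinetically in a force-coupled, inducible HEK293 T-REx D2 cell line.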
D2 PAM-1: positively modulates the human D2 dopamine receptor allosterically; HEK293 T-REx D2, calcium flux, EC20 dopamine potentiation; potentiation, % at 10 µM; 0.34% of 340,000 active;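 active = potentiation over 3 SD above the plate norm, cut at about 30% in these data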; also: 0% is about no effect
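Tetracycline-induced Hek293 Trex D2 cells, force-coupled to calcium, loaded with no-wash calcium dye. Compound added with 180 s kinetic read for agonism, then EC20 dopamine and a further 180 s read for potentiation.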
D2 ag-1: activates the human D2 dopamine receptor; 0.084% of 360,000 active; DiscoveRx PathHunter D2 beta-arrestin, luminescence, 90 min; 100% = 57 uM dopamine signal; AID 624465; activation, % (no concentration beside the values); in the data active = activation above about 40%; inconclusive = between about 15% and that limit
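DiscoveRx PathHunter D2 beta-arrestin cells (2,100/well) attached overnight, then compound-stimulated 90 min at 37 C in HBSS/10 mM HEPES/0.1% Tween-20 buffer; beta-galactosidase complementation read by luminescence after 1 h at ambient temperature. Dopamine 57 uM final (EC100) as control.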
D2 ag-2: agonists of human D2 dopamine receptor | HEK293 T-REx D2 cells, calcium flux agonist mode | P14416 | activation, % at 2 µM | AID 485358 | 0.53% of 340,000 active;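 active = activation over 3 SD above normal in the single-dose calcium agonist read, cut at about 30% in these data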; also: 0% is about no effect
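In this primary screen, compounds producing a positive calcium signal within 180 s of addition to tetracycline-induced, force-coupled HEK293 Trex D2 cells are flagged; cells are dye-loaded with a no-wash calcium kit beforehand.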
D2 PAM-2: positive allosteric modulators of human D2 dopamine receptor. P14416. DiscoveRx D2 beta-arrestin cells, luminescence, 90 min; 100% = 57 uM dopamine signal. potentiation, % (concentration not given with the values). 0.23% of 360,000 active. AID 624464; in the data active = potentiation above about 50%; inconclusive = mostly about 30% to 49%
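PathHunter beta-arrestin assay in DiscoveRx D2 cells. Compounds were added with an EC20 of dopamine (50 nM final) for 90 min at 37 deg C. Luminescence was read 1 h after detection reagent, with 57 uM dopamine as the EC100 control.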
Starred values were filed as active, the others as inactive; u = inconclusive; x = not tested or not shown.

SMILES	D2 antag	D2 PAM-1	D2 ag-1	D2 ag-2	D2 PAM-2
COc1cccc(CN(C)C(=O)CNC(=O)c2cccs2)c1OC	37.6*	-0.9	-7.0	1.3	0.5
Fc1ccc2nc(-c3ccccc3)ccc2c1	x	x	-2.9	x	-7.2
Cn1ncc2c(N3CCN(c4ccc(F)cc4)CC3)ncnc21	x	0.1	x	0.4	x
CCC(C)COC(c1ccccc1)(c1ccccc1)C(Oc1nc(C)cc(C)n1)C(=O)O (stereo not given)	-4.3	-6.7	8.8	0.9	1.3
CSc1ccc(CN2CCCC(CNC(=O)c3ccc(F)cc3)C2)cc1 (stereo not given)	40.7*	-13.8	0.1	0.3	-18.0
Cc1ccc(NC(=O)CCc2nnc3n(CC(C)C)c(=O)c4ccccc4n23)cc1C	x	-2.6	x	x	x
CC1CCC(NC(=O)C2(C)Cc3ccccc3C(=O)N2Cc2ccccc2Cl)CC1 (stereo not given)	x	-2.4	x	0.3	x
COC(=O)C1Cc2c([nH]c3ccccc23)C2(CCN(Cc3ccccc3)CC2)N1 (stereo not given)	75.0*	-31.6	-5.4	4.2	-12.0
CC1=Nn2c(nc3sc4c(c3c2=O)CCCC4)SC1	54.8*	5.1	-6.3	-0.3	0.9
COc1ccc(CN2CCN(c3ccccc3OC)CC2)c(OC)c1	91.2*	-21.4	-1.4	0.2	-63.7
Cc1ccc(NC(=O)Cc2nnc(SCC(=O)NC3CCCC3)n2C)cc1C	31.4*	19.0	-4.7	-1.4	-6.1
CC(=O)c1ccccc1NS(=O)(=O)c1cc2c(cc1C)NC(=O)CO2	x	-7.3	x	0.3	x
Cc1ccc(NC(=O)[C@H](NC(=O)[C@@H]2Cc3ccccc3CN2)c2ccccc2)cc1	-5.8	-23.9	0.0	0.9	-33.0
CCCCn1c(NC(=O)c2ccccc2)c(C#N)c2nc3ccccc3nc21	37.8*	0.5	-0.4	6.9	1.6
O=C(CSc1nccn1-c1ccc(F)cc1)Nc1ccc2c(c1)OCO2	-29.0	39.3*	-4.3	1.0	-7.8
CN(CC(=O)Nc1cccc(F)c1)CC(=O)N1CCc2ccccc21	16.7	-17.2	1.9	0.0	-11.8
CCC(C)(C)NC(=O)C(c1cccn1C)N(Cc1ccc(OC)cc1)C(=O)Cn1nnc2ccccc21 (stereo not given)	30.5*	9.4	-0.8	0.7	-4.9
Cc1ccc(N2CCN(Cc3nnc(-c4ccccc4F)o3)CC2)c(C)c1	x	-3.6	x	1.5	x
CC1CCN(CC(=O)N2CCc3ccccc32)CC1	53.6*	-21.8	1.8	0.3	-10.7
CCOC(=O)c1sc(NC(=S)NC(=O)c2ccco2)nc1C	-10.8	23.3	-6.3	-1.0	4.6
N/C(Cc1ccc([N+](=O)[O-])cc1)=N\OC(=O)c1cccc(Br)c1	-9.8	-1.0	63.5*	-2.2	24.0
Cc1ccccc1NS(=O)(=O)c1ccc2[nH]cc(C(=O)NC(C)c3ccccc3)c(=O)c2c1 (stereo not given)	x	1.8	x	-0.2	x
CCOC(=O)CNC(c1ccccc1)c1cc(Br)ccc1NC(=O)c1ccc(Cl)cc1 (stereo not given)	x	-4.8	x	-0.2	x
O=C(CSc1ncc(-c2ccc(F)cc2)n1Cc1ccco1)Nc1ccc2c(c1)OCO2	36.6*	-16.0	-3.0	1.2	-23.8
O=c1oc(-c2ccco2)nc2c1cnn2-c1ccccc1	2.2	-0.6	-3.0	0.7	-7.8
SMILES	D2 antag	D2 PAM-1	D2 ag-1	D2 ag-2	D2 PAM-2
Clc1ccc2c(c1)C(N1CCNCC1)Cc1ccccc1S2 (stereo not given)	98.5*	-27.7	-3.0	0.9	-38.4
CCc1ccccc1NC(=S)NC1CC2CCCC(C1)N2Cc1cccs1 (stereo not given)	71.7*	-23.0	-1.2	-0.8	-19.0
Clc1ccccc1N1CCN(Cc2ccc(Br)o2)CC1	x	x	0.7	x	-14.2
CCOc1ccc(Cl)cc1S(=O)(=O)n1cnc2ccccc21	-5.8	-2.4	1.5	-0.1	-2.3
COCCCN(C(=O)Cc1coc2cc(C)c(C)cc12)c1c(N)n(Cc2ccccc2)c(=O)[nH]c1=O	48.2*	4.6	-1.3	0.3	-2.3
CCN(Cc1ccccc1)C(=O)Cn1c(=O)n(-c2cccc(C)c2)c(=O)c2c1c1cc(C)ccc1n2C	x	5.8	x	-0.5	x
CCOc1ccc(NC(=O)CSc2nnc(C3CC3)n2C2CC2)cc1	42.8*	3.8	-6.6	0.1	1.8
COc1ccc([C@H]2CC(=O)C=C(c3ccc(F)nc3)C2)cc1OC	3.8	-6.3	0.7	-0.2	1.9
CCCCN(C)CCNC(=O)c1cc2c(-c3ccccc3F)nn(C)c2s1	24.3	-15.8	3.5	32.2*	-12.7
COc1ccc2c3c(cccc13)OC2=O	4.6	8.9	0.4	-0.7	-0.6
COc1cc(NC(=O)COc2cccc(OC)c2)cc(OC)c1	-13.6	-2.8	0.3	-1.6	-1.1
COC(=O)CCCCCNc1ccc(C(=O)OC)cc1N	-5.2	-33.6	-1.2	36.6*	7.7
CCOC(=O)C1CCN(CC(=O)N2CCc3ccccc32)CC1	x	x	-1.4	x	-17.2
O=C(Nc1ccc(Cl)c(C(=O)N2CCOCC2)c1)c1ccccc1	17.6	52.4*	-7.6	-0.3	-3.0
Cc1ccc(OCCCSc2nc(-c3ccc(C(C)(C)C)cc3)nc3cc(=O)[nH]n23)cc1C	x	11.6	x	x	x
CCOC(=O)c1cc(OC(=O)c2ccccc2F)n(-c2ccccc2)n1	x	-0.7	x	0.2	x
COc1cccc(-c2nn(C)c3sc(C(=O)NCc4ccco4)cc23)c1	36.2*	-17.0	-3.0	0.1	-27.8
O=C(CCCN1CCOCC1)c1ccc2c(c1)OCCO2	-6.9	1.7	1.2	0.2	-21.9
Cc1ccccc1C(=O)O/N=C/c1c(N2CCOCC2)n(C)c2ccccc12	-6.4	-5.9	u	0.8	179.6*
CCCCNC(=O)c1c(-c2ccccc2)c(-c2ccccc2)nn(C)c1=O	x	-0.1	x	-0.6	x
Cc1c(Cl)c([N+](=O)[O-])nn1CC(=O)NC1CCCCC1	11.1	-6.1	-4.1	0.1	-9.0
COc1ccc(CCNS(=O)(=O)c2ccc3c(c2)OCCO3)cc1OC	1.5	105.5*	-0.8	0.4	-3.8
CC(C)(C)NCC(O)(c1ccc(Cl)cc1)c1ccc(Cl)cc1	-2.3	-8.2	-0.7	0.4	-3.8
COc1cccc(NC(=O)c2cn(C3CCCCC3)c(=O)c3c2c2ccccc2n3C)c1	x	-5.2	x	0.6	x
CCOc1ccccc1NC(=O)Cn1ncc2c(=O)oc3ccc(C)cc3c21	x	13.8	x	0.4	x
COc1ccc(N2CCN(c3ccc(-c4nc(-c5ccccc5)no4)cc3[N+](=O)[O-])CC2)cc1	x	x	x	0.5	x
COCc1nnc(NC(=O)c2ccc(OC)cc2OC)s1	39.4*	37.7*	-5.5	-0.8	-6.0
Cc1cccc(C)c1OCC(=O)N/N=C/c1cc2c(cc1[N+](=O)[O-])OCO2	30.0*	-7.5	-0.4	-2.6	0.8
CCN(C(=O)Cc1c(C(=O)O)[nH]c2ccccc12)c1ccc(OC)cc1	53.3*	-3.4	2.0	2.4	7.0
